As a reminder, the inhibition is the change of the read-out against control, counted positive when it falls.

Assay [1] deals with Rho-associated protein kinase 1 (Homo sapiens) (UniProt Q13464). The settings on record: at 1 µM.
Assay [2] concerns the target Rho-associated protein kinase 2 (Homo sapiens) (UniProt O75116). Particulars: at 0.1 µM.
Assay [3] shares this target. Particulars: at 1 µM.
Assay [4] concerns the target Ribosomal protein S6 kinase alpha-1 (Homo sapiens) (UniProt Q15418). The settings on record: at 0.1 µM.
Assay [5] shares this target. The settings on record: at 1 µM.
Assay [6] has as its target Ribosomal protein S6 kinase alpha-3 (Homo sapiens) (UniProt P51812). The settings on record: at 0.1 µM.
Assay [7] shares this target. Particulars: at 1 µM.
For assay [8], the target named is Ribosomal protein S6 kinase alpha-2 (Homo sapiens) (UniProt Q15349). Particulars: at 0.1 µM.
For assay [9] the target is unchanged. Particulars: at 1 µM.
In assay [10] the target is Ribosomal protein S6 kinase alpha-6 (Homo sapiens) (UniProt Q9UK32). Particulars: at 0.1 µM.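 Also: reported value is the mean inhibition of RSK4, from the GSK PKIS kinase inhibitor screen.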
Sequence of Ribosomal protein S6 kinase alpha-6 (Homo sapiens) (Q9UK32 whole entry): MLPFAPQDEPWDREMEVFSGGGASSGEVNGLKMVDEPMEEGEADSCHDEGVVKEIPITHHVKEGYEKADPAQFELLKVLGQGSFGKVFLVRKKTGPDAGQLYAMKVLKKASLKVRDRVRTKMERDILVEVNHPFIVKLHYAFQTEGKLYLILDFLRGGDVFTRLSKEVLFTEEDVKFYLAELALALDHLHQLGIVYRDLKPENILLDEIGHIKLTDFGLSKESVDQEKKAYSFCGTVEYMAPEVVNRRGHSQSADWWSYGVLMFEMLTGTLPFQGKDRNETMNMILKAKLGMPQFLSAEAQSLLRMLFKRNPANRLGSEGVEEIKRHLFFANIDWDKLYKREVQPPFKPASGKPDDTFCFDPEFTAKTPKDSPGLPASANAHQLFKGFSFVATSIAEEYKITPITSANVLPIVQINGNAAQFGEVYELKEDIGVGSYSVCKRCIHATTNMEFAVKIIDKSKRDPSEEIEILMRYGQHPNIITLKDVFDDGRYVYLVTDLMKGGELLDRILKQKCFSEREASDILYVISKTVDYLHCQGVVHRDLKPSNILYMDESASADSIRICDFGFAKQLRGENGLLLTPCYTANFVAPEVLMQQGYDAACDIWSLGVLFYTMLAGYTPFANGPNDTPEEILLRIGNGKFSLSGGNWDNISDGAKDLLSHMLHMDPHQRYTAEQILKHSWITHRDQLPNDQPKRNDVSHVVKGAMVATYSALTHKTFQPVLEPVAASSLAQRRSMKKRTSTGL

Sequence of Ribosomal protein S6 kinase alpha-3 (Homo sapiens) (P51812 whole entry): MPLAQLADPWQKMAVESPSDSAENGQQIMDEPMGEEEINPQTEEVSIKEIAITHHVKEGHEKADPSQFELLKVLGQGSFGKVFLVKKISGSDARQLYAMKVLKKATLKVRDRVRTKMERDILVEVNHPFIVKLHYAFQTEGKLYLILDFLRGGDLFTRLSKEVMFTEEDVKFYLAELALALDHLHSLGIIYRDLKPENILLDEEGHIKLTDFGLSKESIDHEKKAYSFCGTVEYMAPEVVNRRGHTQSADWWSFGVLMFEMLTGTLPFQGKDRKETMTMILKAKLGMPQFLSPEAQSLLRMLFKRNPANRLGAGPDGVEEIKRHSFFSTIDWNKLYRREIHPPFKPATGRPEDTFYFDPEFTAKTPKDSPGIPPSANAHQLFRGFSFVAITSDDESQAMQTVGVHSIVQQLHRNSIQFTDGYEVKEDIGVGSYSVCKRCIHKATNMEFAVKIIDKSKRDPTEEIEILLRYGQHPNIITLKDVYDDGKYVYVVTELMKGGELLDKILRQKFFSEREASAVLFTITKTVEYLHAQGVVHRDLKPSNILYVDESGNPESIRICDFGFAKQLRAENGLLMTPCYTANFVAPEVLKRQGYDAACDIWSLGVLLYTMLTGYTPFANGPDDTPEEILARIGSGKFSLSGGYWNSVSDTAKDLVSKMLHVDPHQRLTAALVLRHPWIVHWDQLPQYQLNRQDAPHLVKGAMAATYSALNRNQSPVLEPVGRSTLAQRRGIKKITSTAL
Sequence of Ribosomal protein S6 kinase alpha-1 (Homo sapiens) (Q15418 whole entry): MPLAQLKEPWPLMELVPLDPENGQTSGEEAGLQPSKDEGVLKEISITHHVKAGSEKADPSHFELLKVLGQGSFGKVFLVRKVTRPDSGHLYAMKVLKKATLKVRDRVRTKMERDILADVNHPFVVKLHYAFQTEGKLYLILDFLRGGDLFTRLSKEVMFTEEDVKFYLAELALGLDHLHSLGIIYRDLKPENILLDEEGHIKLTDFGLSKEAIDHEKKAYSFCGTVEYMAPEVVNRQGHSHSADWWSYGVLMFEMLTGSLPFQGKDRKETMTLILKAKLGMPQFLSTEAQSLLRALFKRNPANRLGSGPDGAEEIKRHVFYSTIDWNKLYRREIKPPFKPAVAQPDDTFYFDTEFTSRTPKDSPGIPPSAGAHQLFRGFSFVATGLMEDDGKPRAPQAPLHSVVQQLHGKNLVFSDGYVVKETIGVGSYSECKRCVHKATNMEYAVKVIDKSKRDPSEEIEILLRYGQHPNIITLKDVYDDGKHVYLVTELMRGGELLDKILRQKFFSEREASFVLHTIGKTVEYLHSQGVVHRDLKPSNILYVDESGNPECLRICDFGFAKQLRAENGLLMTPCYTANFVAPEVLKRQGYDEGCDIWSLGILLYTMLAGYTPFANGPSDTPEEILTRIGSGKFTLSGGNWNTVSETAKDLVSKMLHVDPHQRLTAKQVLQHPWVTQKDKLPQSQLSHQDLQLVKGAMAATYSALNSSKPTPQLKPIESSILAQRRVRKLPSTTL
Sequence of Rho-associated protein kinase 2 (Homo sapiens) (O75116 whole entry, looked up): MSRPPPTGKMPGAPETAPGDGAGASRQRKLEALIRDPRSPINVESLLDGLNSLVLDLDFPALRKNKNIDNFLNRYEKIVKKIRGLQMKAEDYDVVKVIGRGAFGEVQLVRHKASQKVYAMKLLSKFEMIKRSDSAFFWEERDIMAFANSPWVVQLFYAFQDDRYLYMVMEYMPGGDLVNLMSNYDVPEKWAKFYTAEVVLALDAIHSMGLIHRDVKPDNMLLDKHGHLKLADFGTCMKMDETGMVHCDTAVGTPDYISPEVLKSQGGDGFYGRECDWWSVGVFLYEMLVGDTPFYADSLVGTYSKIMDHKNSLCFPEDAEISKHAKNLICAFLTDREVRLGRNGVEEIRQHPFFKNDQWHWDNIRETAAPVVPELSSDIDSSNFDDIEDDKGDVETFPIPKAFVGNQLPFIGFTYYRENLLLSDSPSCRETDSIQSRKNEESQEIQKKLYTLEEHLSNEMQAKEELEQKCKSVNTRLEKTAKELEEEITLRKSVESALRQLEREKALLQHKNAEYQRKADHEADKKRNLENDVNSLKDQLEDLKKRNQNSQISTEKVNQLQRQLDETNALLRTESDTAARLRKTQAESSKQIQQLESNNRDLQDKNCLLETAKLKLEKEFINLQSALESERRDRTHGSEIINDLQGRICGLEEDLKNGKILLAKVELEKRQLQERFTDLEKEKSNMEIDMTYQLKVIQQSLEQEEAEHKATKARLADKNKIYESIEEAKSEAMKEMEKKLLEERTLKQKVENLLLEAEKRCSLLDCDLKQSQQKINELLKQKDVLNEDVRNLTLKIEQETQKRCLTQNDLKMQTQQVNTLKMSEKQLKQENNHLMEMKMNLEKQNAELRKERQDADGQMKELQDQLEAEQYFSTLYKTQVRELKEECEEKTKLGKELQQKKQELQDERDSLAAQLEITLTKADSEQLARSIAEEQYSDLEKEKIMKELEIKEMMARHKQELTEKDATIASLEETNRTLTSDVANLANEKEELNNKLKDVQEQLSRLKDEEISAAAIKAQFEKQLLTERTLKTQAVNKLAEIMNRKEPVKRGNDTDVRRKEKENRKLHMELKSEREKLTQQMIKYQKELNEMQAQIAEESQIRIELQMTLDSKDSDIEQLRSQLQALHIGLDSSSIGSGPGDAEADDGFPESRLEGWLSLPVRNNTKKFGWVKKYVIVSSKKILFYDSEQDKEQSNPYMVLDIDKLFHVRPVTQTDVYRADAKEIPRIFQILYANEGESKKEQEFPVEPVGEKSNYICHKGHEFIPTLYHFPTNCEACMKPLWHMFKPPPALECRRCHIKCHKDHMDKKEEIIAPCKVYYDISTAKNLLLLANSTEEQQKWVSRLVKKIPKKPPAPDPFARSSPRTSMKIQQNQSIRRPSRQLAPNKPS
Sequence of Ribosomal protein S6 kinase alpha-2 (Homo sapiens) (Q15349 whole entry): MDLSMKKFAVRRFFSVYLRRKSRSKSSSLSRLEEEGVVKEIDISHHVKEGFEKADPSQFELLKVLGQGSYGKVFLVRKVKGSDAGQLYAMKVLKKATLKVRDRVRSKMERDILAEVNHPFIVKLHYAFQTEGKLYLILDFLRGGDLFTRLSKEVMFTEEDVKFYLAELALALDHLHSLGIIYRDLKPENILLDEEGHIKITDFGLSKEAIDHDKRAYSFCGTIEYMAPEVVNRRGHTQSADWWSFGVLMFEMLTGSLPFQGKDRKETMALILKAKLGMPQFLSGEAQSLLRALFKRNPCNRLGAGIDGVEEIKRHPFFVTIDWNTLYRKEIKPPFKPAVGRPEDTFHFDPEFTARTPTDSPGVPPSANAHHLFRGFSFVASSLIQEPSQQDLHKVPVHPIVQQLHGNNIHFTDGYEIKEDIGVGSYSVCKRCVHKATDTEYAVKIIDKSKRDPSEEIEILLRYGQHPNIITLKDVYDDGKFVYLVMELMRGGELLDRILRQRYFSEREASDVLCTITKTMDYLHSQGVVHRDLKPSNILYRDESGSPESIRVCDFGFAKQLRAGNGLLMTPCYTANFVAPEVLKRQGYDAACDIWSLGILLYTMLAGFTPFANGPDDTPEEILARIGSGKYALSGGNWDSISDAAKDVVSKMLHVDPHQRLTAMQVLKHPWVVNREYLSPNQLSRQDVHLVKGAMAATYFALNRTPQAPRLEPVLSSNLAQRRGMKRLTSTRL

As to `c1ccc(Oc2ccc(Nc3ncc(-c4ccccc4)o3)cc2)cc1`, the inhibition stood at 4.29% in [1]; 4.32% in [2]; 4.11% in assay [3]; 1.98% in [4]; 3.12% in [5]; 0.81% in assay [6]. Moreover, the inhibition came to 1.91% in assay [7], 0.83% in assay [8], 1.55% in [9] and 0.67% in assay [10].
On to `Cc1ccc(C(=O)NC2CCC2)cc1-c1ccc(C(=O)NCC2CC2)cc1`, for which the inhibition was 1.32% in [1]; 1.03% in assay [2]; -0.46% in assay [3]; 1.52% in [4]; 1.45% in [5]; 0.97% in assay [6]. Also, the inhibition in assay [7] came out at 1.47%; in assay [8], 1.58%; in assay [9], 2.68%; in assay [10], 1.63%.
Turning to `FC(F)(F)c1cccc(Nc2nccc(-c3cnn4nc(-c5ccccc5)ccc34)n2)c1`, the inhibition in assay [1] was determined as 0.48%; in assay [2] it was 1.21%; in assay [3] it was 0.98%; in assay [4], 1.01%; in assay [5], 1.56%; in assay [6], 1.05%. The inhibition in [7] turned out to be 1.35%; in [8], 1.39%; in assay [9] it was 2.04%; in assay [10], 1.3%.
Consider `CCc1cccc(CC)c1/C=C/c1cncc(C(=O)NC)c1`, for which the inhibition in [1] is 1.22%; in assay [2], 1.66%; in [3], -0.13%; in assay [4], 1.4%; in assay [5] it was 0.95%; in assay [6], 0.3%. Further, the inhibition in [7] is -0.37%; in [8], 1.51%; in assay [9], 0.74%; in assay [10], 0.65%.
`COc1cc(Nc2ncc3c(C)nc(-c4cccc(C(F)(F)F)c4)n3n2)cc(OC)c1OC`: the inhibition is 2.39% in assay [1]; 2.6% in [2]; 8.14% in [3]; 5.19% in assay [4]; 26.7% in assay [5]; 5.91% in assay [6]. The inhibition in assay [7] is 31.8%; in assay [8], 7.09%; in [9], 37.1%; in assay [10], 5.57%.
Turning to `Fc1ccc(-c2ncn(C3CCNCC3)c2-c2ccnc(Oc3ccc(F)c(F)c3)n2)cc1`, the inhibition in [1] was 6.19%; in assay [2] it was 1.74%; in [3] it was 5.45%; in assay [4] it was 0.34%; in assay [5], 2.83%; in assay [6] it was -0.47%. Moreover, the inhibition was 1.32% in assay [7], 2.41% in assay [8], 2.42% in assay [9] and 0.29% in [10].
`COc1cc2ncn(-c3cc(OCCc4ccccc4)c(C(N)=O)s3)c2cc1OC`: the inhibition is 0.3% in assay [1]; 0.94% in assay [2]; -1.5% in assay [3]; 0.33% in [4]; -0.89% in assay [5]; 0.83% in [6]. Also, the inhibition in assay [7] came to 0.32%; in assay [8] it was 1.71%; in assay [9], 1.86%; in assay [10], 1.48%.
For the compound `CCS(=O)(=O)c1ccc(OC)c(Nc2ncc(-c3cccc(-c4ccccc4F)c3)o2)c1`, the inhibition in assay [1] worked out at 1.4%; in assay [2], 1.1%; in assay [3], 1%; in assay [4] it was 0.18%; in assay [5], 1.38%; in assay [6] it was 0.3%. Also, the inhibition is 0.84% in [7], 0.3% in assay [8], 2.3% in [9] and -0.01% in [10].
On to `O=C1Nc2ccccc2/C1=C/Nc1ccc(-n2cncn2)cc1`, for which the inhibition in [1] was 1.71%; in assay [2], 3.63%; in assay [3], 7.17%; in [4], 2.06%; in assay [5], 10.9%; in [6], 2.37%. Also, the inhibition was found to be 8.64% in assay [7], 3.38% in assay [8], 14.2% in assay [9] and 3.31% in assay [10].
For `Clc1ccc(CNc2nccc(-c3cnn4ncccc34)n2)cc1`, the inhibition amounted to 1.31% in [1]; 2.04% in assay [2]; 2.71% in [3]; 1.41% in assay [4]; 1.24% in assay [5]; 0.05% in [6]. In addition, the inhibition in assay [7] was found to be 0.52%; in assay [8], 0.62%; in assay [9], 0.33%; in assay [10] it was 2.62%.
In the case of `COc1ccc2cc(-c3c(-c4ccncc4)nc(-c4ccc([S+](C)[O-])cc4C)n3C)ccc2c1` (stereo not given), the inhibition in [1] is -0.59%; in assay [2], -0.57%; in assay [3] it was -0.64%; in assay [4] it was -0.66%; in assay [5] it was -1.48%; in assay [6], -0.38%. Moreover, the inhibition was -0.28% in assay [7], 0.02% in [8], -0.67% in [9] and -0.13% in assay [10].
For the compound `COc1cc(Nc2ncc(-c3ccccc3)o2)cc(OC)c1OC`, the inhibition was 1.85% in assay [1]; -0.74% in assay [2]; 3.74% in assay [3]; 0.23% in [4]; 3.07% in assay [5]; 0.02% in assay [6]. For the same compound, the inhibition turned out to be 2.83% in assay [7], 0.65% in assay [8], 6.88% in assay [9] and 0.47% in [10].
`CN(C)CCOc1ccc(-c2cc(-c3ccc4c(c3)CCC4=NO)c(-c3ccncc3)o2)cc1`: the inhibition in assay [1] is -1.5%; in assay [2], -2.12%; in [3], -0.39%; in [4] it was -0.55%; in [5], -1.02%; in assay [6], -0.48%. The inhibition is -0.08% in assay [7], -0.08% in assay [8], 0.83% in assay [9] and -0.45% in assay [10].
For the compound `COc1cccc(/C=N/Nc2ncnc3c2cnn3-c2cccc(OC)c2)c1`, the inhibition in [1] came to 3.6%; in assay [2] it was 2.65%; in assay [3], 3.61%; in assay [4] it was 1.05%; in assay [5] it was 0.75%; in [6], 0.86%. The inhibition stood at 1.4% in [7], 1.64% in assay [8], 2.21% in assay [9] and 0.2% in assay [10].
Take `NCc1ccc(-n2c(-c3nonc3N)nc3cnccc32)cc1`: the inhibition in assay [1] amounted to 90.5%; in assay [2], 82.9%; in assay [3], 92.9%; in assay [4] it was 56.2%; in assay [5], 87.9%; in assay [6], 43.4%. Further, the inhibition in assay [7] came out at 81.4%; in [8] it was 55.5%; in assay [9] it was 91.4%; in [10] it was 10%.
With `CN(c1ccc(NC(=O)Nc2c(Cl)cccc2Cl)cc1)c1ccnc(Nc2cccc(CS(C)(=O)=O)c2)n1`, the inhibition is 2.01% in assay [1]; 3.46% in assay [2]; 9.15% in assay [3]; 2.34% in assay [4]; 4.66% in assay [5]; 2.08% in assay [6]. In addition, the inhibition in assay [7] is 3.81%; in assay [8], -2.19%; in [9], 1.78%; in assay [10] it was 0.45%.
As for `Fc1ccc(-c2c(-c3ccncc3)nc3n2CCS3)cc1`, the inhibition in [1] was determined as 13.8%; in assay [2], 11.2%; in assay [3], 16.1%; in assay [4], 3.39%; in assay [5], 6.17%; in assay [6] it was 3.04%. Further, the inhibition came to 6% in assay [7], 2.43% in assay [8], 3.27% in assay [9] and 1.3% in assay [10].

The record behind these values is ChEMBL document CHEMBL1961873, “Compounds: GSK PKIS; Assays: Nanosyn kinase panel” (2012).
